Bioassay records deposited in PubChem BioAssay by National Center for Advancing Translational Sciences (NCATS).
EPAC1 antagonist = antagonists of human EPAC1; O95398; EPAC1 GEF assay, Rap1b-BODIPY-GDP exchange fluorescence; Potency, µM (titrated, usually from 115 µM), most hits filed as inhibitors; actives 0.14% (n = 360,000); also: nearly all actives have a fitted effect of over 50% in size
BRCA1 expr act = increases BRCA1 expression; MCF7-BRCA1-FFLuc reporter, luminescence, 48 h; response scale: scaled: vehicle 0%, 10 µM genistein 100%; Potency, µM (top dose mostly 46.1 µM), actives largely listed as activators; actives 1.1% (n = 380,000); AID 624202; also: nearly all actives have a fitted effect of over 80% in size
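First, MCF7-BRCA1-FFLuc cells (2000/well) attach for 2 h; next, compounds are pin-added and incubated 48 h at 37 °C; finally, luciferase reagent is added and luminescence read after 15 min.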
USP1 inh = blocks the human USP1/UAF1 deubiquitinase complex; O94782; AID 743255; Potency, µM (top dose mostly 57.1 µM), actives largely listed as inhibitors; recombinant USP1/UAF1, Ub-Rhodamine cleavage fluorescence; actives 0.23% (n = 390,000); also: nearly all actives have a fitted effect of over 60% in size
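In this screen, compounds sit with the deubiquitinase complex (1nM) for 15 min at room temperature before Ub-Rho is added at 150nM final. Fluorescence rise is then followed for 6 reads every 60 seconds.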
EPAC2 antagonist = antagonists of human EPAC2; Q8WZA2; EPAC2 GEF exchange of Rap1B-BODIPY-GDP, fluorescence; Potency, µM (top dose mostly 114 µM), most hits filed as inhibitors; actives 0.18% (n = 360,000); AID 720708; also: nearly all actives have a fitted effect of over 45% in size
EPAC2 ag = EPAC2 (human) agonism. EPAC2 activation, biochemical qHTS; response scale: 100% = 6.5 mM cAMP response. Q8WZA2. Potency, µM (highest dose often 154 µM), most hits filed as activators. actives 0.079% (n = 360,000); also: nearly all actives have a fitted effect of over 50% in size
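Compounds were added across a concentration range to EPAC2 (100 nM), RAP1B-BODIPY-GDP (250 nM) and GDP (50 uM). After 5 min at room temperature, fluorescence was recorded at 5-min intervals for 30 min.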
EPAC1 ag = agonists of human EPAC1. EPAC1 agonist qHTS, biochemical assay; response scale: 100% = response to 6.5 mM cAMP. AID 720707. Potency, µM (titrated, usually from 154 µM), most hits filed as activators. actives 0.073% (n = 360,000). O95398; also: nearly all actives have a fitted effect of over 60% in size
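Nucleotide exchange assay: 100 nM EPAC1 with 250 nM Rap1B loaded with BODIPY-GDP and 50 uM GDP, room temperature. Fluorescence (480/540 nm) read every 5 min for 30 min; signal change normalized to 6.5 mM cAMP as full agonist.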
Hits are given with their value. A selection: hits, their analogues and other compounds. The true share with any hit is near 1.4%. Calls follow the shape of the dose curve; as a rule, active = well fitted curve in the direction sought with a large enough effect; inconclusive = small, poorly fitted or top-dose-only effect, or another doubt; inactive = no such curve, though single readings can be large; an effect the other way counts as inactive or inconclusive.

Results for c1coc(-c2nc3cc4ccccc4cc3nc2-c2ccco2)c1 ?
BRCA1 expr act: inactive

What do the screens show for `Nc1cc(N)nc(SCCOc2ccccc2)n1`?
EPAC1 antagonist: inactive; BRCA1 expr act: 12.6µM; USP1 inh: inactive; EPAC2 antagonist: inactive; EPAC2 ag: inactive; EPAC1 ag: inactive

What do the screens show for `COc1ccc(S(=O)(=O)N(C)C2(C)CCS(=O)(=O)C2)cc1OC` (stereo not given)?
EPAC1 antagonist: inactive; BRCA1 expr act: inactive; USP1 inh: inactive; EPAC2 antagonist: inactive; EPAC2 ag: inactive; EPAC1 ag: inactive

What do the screens show for `CCOC(=O)C(NCCOC)(NC(C)=O)C(F)(F)F` (stereo not given)?
EPAC1 antagonist: inactive; BRCA1 expr act: inactive; USP1 inh: inactive; EPAC2 antagonist: inactive; EPAC2 ag: inactive; EPAC1 ag: inactive

Results for CCOC(=O)c1sc(N)c(C(=O)OCC)c1C ?
EPAC1 antagonist: inactive; BRCA1 expr act: inactive; USP1 inh: inactive; EPAC2 antagonist: inactive; EPAC2 ag: inactive; EPAC1 ag: inactive

How did COc1ccc(CCNC(=O)CSc2nc(N)c(C#N)c(-c3cccs3)c2C#N)cc1OC do in these assays?
EPAC1 antagonist: 32µM; BRCA1 expr act: inactive; USP1 inh: inactive; EPAC2 antagonist: inactive; EPAC2 ag: inactive; EPAC1 ag: inactive

How did Cc1cc(Br)ccc1NC(=O)COC(=O)c1ccccc1OCC(N)=O do in these assays?
BRCA1 expr act: inactive

How did CC1CCc2c(sc(NC(=S)NC(=O)c3ccccc3)c2C#N)C1 (stereo not given) do in these assays?
EPAC1 antagonist: inactive; BRCA1 expr act: 11µM; USP1 inh: inactive; EPAC2 antagonist: inactive; EPAC2 ag: inactive; EPAC1 ag: inactive

What do the screens show for `CN(C)C(=O)c1ccc(NC(=O)c2cncc(Br)c2)cc1`?
EPAC1 antagonist: inactive; BRCA1 expr act: 11µM; USP1 inh: inactive; EPAC2 antagonist: inactive; EPAC2 ag: inactive; EPAC1 ag: inactive

Results for Cc1cccc(N2CCN(S(=O)(=O)c3nnc(NC(=O)c4ccc(Cl)cc4)s3)CC2)c1 ?
USP1 inh: inactive

Results for N#CC1=C2SCN(Cc3ccccc3)CN2C(=O)CC1c1ccc2c(c1)OCO2 (stereo not given) ?
EPAC1 antagonist: inactive; BRCA1 expr act: inactive; USP1 inh: inactive; EPAC2 antagonist: inactive; EPAC2 ag: inactive; EPAC1 ag: inactive

Results for CC1CCc2c(sc(NC(=O)c3ccccc3C(=O)O)c2C#N)C1 (stereo not given) ?
EPAC1 antagonist: inactive; BRCA1 expr act: inactive; USP1 inh: inactive; EPAC2 antagonist: inactive; EPAC2 ag: inactive; EPAC1 ag: inactive

What do the screens show for `O=C(COC(=O)c1cccc(-n2cnnn2)c1)c1ccc(F)cc1`?
EPAC1 antagonist: inactive; BRCA1 expr act: inconclusive; USP1 inh: inactive; EPAC2 antagonist: inactive; EPAC2 ag: inactive; EPAC1 ag: inconclusive

What do the screens show for `CCOC(=O)c1ccc2[nH]c3c(c2c1)CCCCC3=O`?
EPAC1 antagonist: inactive; BRCA1 expr act: 4µM; USP1 inh: inactive; EPAC2 antagonist: inactive; EPAC2 ag: inactive; EPAC1 ag: inactive

What do the screens show for `O=C(Nc1ccc(F)cc1)C(c1ccnc2ccccc12)N1CCN(C(=O)c2ccco2)CC1` (stereo not given)?
EPAC1 antagonist: inactive; EPAC2 antagonist: inactive; EPAC2 ag: inactive; EPAC1 ag: inactive

What do the screens show for `O=C(CCCc1ccccc1)N1CCN(C2CCCCC2)CC1`?
EPAC1 antagonist: inactive; BRCA1 expr act: 5.01µM; USP1 inh: inactive; EPAC2 antagonist: inactive; EPAC2 ag: inactive; EPAC1 ag: inactive

What do the screens show for `Cc1ccc(O)c(C(=O)c2cc(C#N)c(=O)n(-c3nccs3)c2)c1`?
EPAC1 antagonist: inactive; BRCA1 expr act: inactive; USP1 inh: 18µM; EPAC2 antagonist: inactive; EPAC2 ag: 112µM; EPAC1 ag: 40µM
